# Laboratory results: PubChem BioAssay (Tox21)
# Values joined by “and” are separate entries in the source; they are usually repeats but may differ in a detail not shown here. Equal values may be shown once. Results filed as inconclusive are left out. Where a call stands in place of a potency, no number is given. Where a structure was tested more than once in an assay, its records may differ in their call. Active and inactive are the calls of the source. Unless noted, calls come from the whole dose curve; as a rule, active = well fitted curve in the direction sought with a large enough effect in the repeat runs; inconclusive = weak or mixed curves; inactive = no such curve, though single readings can be large; an effect the other way counts as inactive or inconclusive.
# Assays:
# [1] = qHTS assay to identify small molecule antagonists of the estrogen receptor alpha (ER-alpha) signaling pathway using the BG1 cell line in the presence of 0.1 nM 17-beta-estradiol - cell viability counter screen (AID 1259241); note: nearly all actives have a fitted effect of over 40% in size; note: potency is the fitted concentration of half-maximal effect
# Summary of the method: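 VM7Luc4E2 cells (endogenous full-length ER-alpha, 4xERE-luciferase), cultured 5 days in charcoal-stripped serum, exposed to compounds with 0.1 nM 17beta-estradiol (final) for 22 hr at 37C. Viability read in same wells as live-cell protease fluorescence after 30 min.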
# [2] = qHTS assay to identify small molecule antagonists of the androgen receptor (AR) signaling pathway using the MDA cell line in the presence of 0.5 nM R1881 - cell viability counter screen (AID 1259242); note: nearly all actives have a fitted effect of over 45% in size; note: potency is the fitted concentration of half-maximal effect
# Summary of the method: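 MDA-kb2 cells (human breast carcinoma, stably carrying MMTV-luciferase reporter) were exposed to compounds with 0.5 nM R1881 (final) for 16 hr at 37C, 0% CO2; viability then read as live-cell protease fluorescence (CellTiter-Fluor, 30 min) in the same wells.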
# [3] = biological target: Estrogen receptor (Homo sapiens) (UniProt P03372); assay: qHTS assay to identify small molecule antagonists of the estrogen receptor alpha (ER-alpha) signaling pathway using the BG1 cell line in the presence of 0.1 nM 17-beta-estradiol (AID 1259244); note: nearly all actives have a fitted effect of over 50% in size; note: potency is the fitted concentration of half-maximal effect
# Sequence of Estrogen receptor (Homo sapiens) (P03372 whole entry, looked up): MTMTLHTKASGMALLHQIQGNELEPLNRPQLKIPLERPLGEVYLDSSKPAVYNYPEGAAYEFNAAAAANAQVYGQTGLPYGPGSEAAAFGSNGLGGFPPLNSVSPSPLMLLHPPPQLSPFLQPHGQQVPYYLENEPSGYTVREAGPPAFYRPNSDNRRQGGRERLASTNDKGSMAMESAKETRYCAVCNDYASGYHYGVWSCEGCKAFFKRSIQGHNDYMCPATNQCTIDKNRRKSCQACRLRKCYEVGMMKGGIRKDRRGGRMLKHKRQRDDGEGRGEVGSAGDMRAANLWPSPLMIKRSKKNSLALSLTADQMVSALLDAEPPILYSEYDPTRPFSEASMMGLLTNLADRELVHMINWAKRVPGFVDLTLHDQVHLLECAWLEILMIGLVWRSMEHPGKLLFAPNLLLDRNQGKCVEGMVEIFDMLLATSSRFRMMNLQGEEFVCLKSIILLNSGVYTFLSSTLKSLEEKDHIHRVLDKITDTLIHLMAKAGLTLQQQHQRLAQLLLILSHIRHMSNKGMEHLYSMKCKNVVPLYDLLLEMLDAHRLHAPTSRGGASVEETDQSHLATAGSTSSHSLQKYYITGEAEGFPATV
# Summary of the method: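 VM7Luc4E2 cells (endogenous full-length ER-alpha, stable 4xERE-luciferase) were grown 5 days in phenol red-free medium with charcoal-stripped FBS, then exposed 22 h at 37C to compounds plus 0.1 nM (final) 17beta-estradiol; ONE-Glo luminescence read-out.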
# [4] = qHTS assay to identify small molecule HDAC inhibitors (AID 1259364); note: top concentration of the series differs between compounds; nearly all actives have a fitted effect of over 45% in size
# Summary of the method: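 Wild-type HCT-116 cells were plated overnight, exposed to compounds for 2 h at 37 °C, then given HDAC-Glo class I/II luminogenic reagent for 30 min at room temperature before luminescence was read.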
# [5] = qHTS assay to identify small molecule HDAC inhibitors - cell viability counter screen (AID 1259365); note: nearly all actives have a fitted effect of over 50% in size; note: potency is the fitted concentration of half-maximal effect
# Summary of the method: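 Wild-type HCT-116 cells, 1,500/well, cultured overnight, then compound-treated 2 h at 37 C. Viability measured as ATP luminescence with CellTiter-Glo after 30 min at room temperature.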
# [6] = qHTS assay to identify small molecule agonists of the sonic hedgehog signaling (Shh) pathway - cell viability counter screen (AID 1259366); note: nearly all actives have a fitted effect of over 50% in size; note: potency is the fitted concentration of half-maximal effect
# Summary of the method: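 NIH/3T3-derived Gli1-Luc reporter cells, 2,000 per well, received compound after 4 h and were treated about 23 h at 37C. Viability measured in the same wells by CellTiter-Fluor fluorescence after 1 h.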
# [7] = qHTS assay to identify small molecule antagonists of the sonic hedgehog signaling (Shh) pathway - cell viability counter screen (AID 1259367); note: nearly all actives have a fitted effect of over 55% in size; note: potency is the fitted concentration of half-maximal effect
# Summary of the method: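 Using CellTiter-Fluor, viability of Gli1-Luc reporter 3T3 cells is read by fluorescence in the wells used for the Shh luciferase assay. Treatment lasts 23 hr with conditioned medium, then reagent 1 hr at 37C.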
# [8] = qHTS assay to identify small molecule agonists of the sonic hedgehog signaling (Shh) pathway (AID 1259368; calls by dose curve; note: series mostly up to about 92 µM; nearly all actives have a fitted effect of over 15% in size)
# Summary of the method: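 NIH/3T3-derived 3T3Gli1-Luc cells carrying a stably integrated Gli1 response element–firefly luciferase reporter were plated, left 4 hr at 37 C, then given compounds in DMSO for 24 hr. Luminescence was read 30 min after adding luciferase reagent.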
# [9] = qHTS assay to identify small molecule antagonists of the sonic hedgehog signaling (Shh) pathway (AID 1259369; calls by dose curve; note: nearly all actives have a fitted effect of over 45% in size; note: potency is the fitted concentration of half-maximal effect)
# Summary of the method: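 NIH/3T3-derived 3T3Gli1-Luc cells with stably integrated Gli1-Luc reporter were preincubated 4hr at 37 C, then given compounds in DMSO plus Shh conditioned medium and incubated 24hr. Firefly luciferase luminescence read after 30min reagent at room temperature.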
# [10] = qHTS assay to identify small molecule agonists of the androgen receptor (AR) signaling pathway in the presence of an antagonist - cell viability counter screen (AID 1259379); note: nearly all actives have a fitted effect of over 25% in size; note: potency is the fitted concentration of half-maximal effect
# Summary of the method: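 MDA-kb2 human breast carcinoma cells (stable MMTV-luciferase, AR/GR responsive) were seeded 3,000 cells/well, pre-incubated 5 hr at 37C without CO2, then given 3.0uM nilutamide and compounds at 15 concentrations for 16 hr. Viability was read by CellTiter-Fluor fluorescence.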
# [11] = qHTS assay to identify small molecule agonists of the estrogen receptor beta (ER-beta) signaling pathway - cell viability counter screen (AID 1259380); note: nearly all actives have a fitted effect of over 30% in size; note: potency is the fitted concentration of half-maximal effect
# Summary of the method: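 ER-beta-UAS-bla HEK293T cells in medium with 2% charcoal-stripped FBS were preincubated 6 hr at 37C, dosed with compound in DMSO for 16 hr, then after the bla read, CellTiter-Glo was added for 30 min at room temperature; luminescence recorded.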
# [12] = qHTS assay to identify small molecule antagonists of the estrogen receptor beta (ER-beta) signaling pathway - cell viability counter screen (AID 1259382); note: nearly all actives have a fitted effect of over 55% in size; note: potency is the fitted concentration of half-maximal effect
# Summary of the method: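 ER-beta-UAS-bla HEK293T cells (2,000/well, 2% charcoal-stripped FBS) were pre-incubated 6 hr at 37C, then given compound plus 1nM final 17-beta-estradiol for 16 hr. Viability was read in the same wells by CellTiter-Glo luminescence after 30 min at room temperature.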
# [13] = biological target: Estrogen receptor (Homo sapiens) (UniProt P03372); assay: qHTS assay to identify small molecule agonists of the estrogen receptor alpha (ER-alpha) signaling pathway in the presence of an antagonist (AID 1259383; calls by dose curve; note: nearly all actives have a fitted effect of over 15% in size; note: potency is the fitted concentration of half-maximal effect; for activation: top concentration of the series differs between compounds)
# Summary of the method: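 VM7Luc4E2 cells (endogenous full-length ER-alpha, 4×ERE-luciferase) were precultured 5 days in phenol red-free medium with 10% charcoal-stripped FBS, given 10.0nM ICI-182,780 (final), then treated with compounds at 15 concentrations for 22hr at 37C; luminescence read with ONE-Glo.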
# [14] = qHTS assay to identify small molecule agonists or antagonists of the thyroid stimulating hormone receptor (TSHR) signaling pathway - wild type cell line counter screen (AID 1259384; calls by dose curve)
# Summary of the method: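 Counter screen in untransfected Hek293: compounds (15-point titration, triplicate) plus phosphodiesterase inhibitor Ro20-1724 added after 18 h plating; 30 min RT. Intracellular cAMP via competitive d2/cryptate immunoassay, 1 h incubation.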
# [15] = biological target: Thyrotropin receptor (Homo sapiens) (UniProt P16473); assay: qHTS assay to identify small molecule antagonists of the thyroid stimulating hormone receptor (TSHR) signaling pathway (AID 1259385; calls by dose curve; note: nearly all actives have a fitted effect of over 20% in size; note: potency is the fitted concentration of half-maximal effect)
# Sequence of Thyrotropin receptor (Homo sapiens) (P16473 whole entry, looked up): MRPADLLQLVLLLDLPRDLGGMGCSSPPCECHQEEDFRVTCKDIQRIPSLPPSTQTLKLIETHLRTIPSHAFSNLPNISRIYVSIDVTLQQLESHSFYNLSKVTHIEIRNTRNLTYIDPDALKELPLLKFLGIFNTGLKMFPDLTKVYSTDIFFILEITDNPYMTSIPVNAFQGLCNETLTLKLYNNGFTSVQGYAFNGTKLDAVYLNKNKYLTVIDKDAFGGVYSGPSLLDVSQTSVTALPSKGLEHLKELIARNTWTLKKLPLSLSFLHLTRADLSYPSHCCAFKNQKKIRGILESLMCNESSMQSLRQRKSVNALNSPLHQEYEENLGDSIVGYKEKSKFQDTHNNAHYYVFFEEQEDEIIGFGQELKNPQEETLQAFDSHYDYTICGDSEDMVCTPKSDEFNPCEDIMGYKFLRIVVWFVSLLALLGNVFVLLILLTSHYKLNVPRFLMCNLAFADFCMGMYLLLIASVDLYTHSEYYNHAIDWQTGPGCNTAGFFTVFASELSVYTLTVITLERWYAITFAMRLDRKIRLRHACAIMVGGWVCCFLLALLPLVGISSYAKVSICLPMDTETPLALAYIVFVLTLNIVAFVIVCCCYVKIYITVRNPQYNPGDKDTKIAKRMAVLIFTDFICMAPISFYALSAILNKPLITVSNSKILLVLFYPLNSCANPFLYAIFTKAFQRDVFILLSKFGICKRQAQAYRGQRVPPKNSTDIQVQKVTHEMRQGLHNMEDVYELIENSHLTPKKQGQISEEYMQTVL
# Summary of the method: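 Antagonist mode: compound-treated TSHR-expressing HEK293 cells were stimulated with 1.5 ng/mL TSH (final) in presence of Ro20-1724 for 30 min at RT. HTRF cAMP detection after 1 h; each compound tested at 15 concentrations, triplicate.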
# [16] = biological target: Estrogen receptor beta (Homo sapiens) (UniProt Q92731); assay: qHTS assay to identify small molecule agonists of the estrogen receptor beta (ER-beta) signaling pathway (AID 1259377; active = well fitted activation curve with a large enough effect in the signal ratio in the repeat runs, not every such curve was filed as active; the % refers to the signal ratio)
# Sequence of Estrogen receptor beta (Homo sapiens) (Q92731 whole entry, looked up): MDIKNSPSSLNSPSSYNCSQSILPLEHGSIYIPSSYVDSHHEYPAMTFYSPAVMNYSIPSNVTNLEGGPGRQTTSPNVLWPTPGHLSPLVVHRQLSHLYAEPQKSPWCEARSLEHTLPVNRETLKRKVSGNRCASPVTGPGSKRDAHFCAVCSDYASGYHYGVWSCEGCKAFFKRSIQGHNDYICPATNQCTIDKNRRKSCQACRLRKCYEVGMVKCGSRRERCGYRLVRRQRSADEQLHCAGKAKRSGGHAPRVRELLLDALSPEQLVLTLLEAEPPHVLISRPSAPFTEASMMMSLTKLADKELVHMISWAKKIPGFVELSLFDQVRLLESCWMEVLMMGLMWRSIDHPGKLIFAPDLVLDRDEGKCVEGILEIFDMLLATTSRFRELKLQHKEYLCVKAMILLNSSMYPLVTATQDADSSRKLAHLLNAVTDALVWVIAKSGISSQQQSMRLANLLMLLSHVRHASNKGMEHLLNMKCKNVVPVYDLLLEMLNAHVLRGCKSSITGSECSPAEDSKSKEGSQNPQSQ
# Summary of the method: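 ER-beta-UAS-bla HEK293T cells in medium with 2% charcoal-stripped FBS were exposed to compounds for 16 h at 37C. Beta-lactamase reporter activity was read as fluorescence after 2 h with LiveBLAzer B/G FRET substrate at room temperature.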
# [17] = biological target: Estrogen receptor beta (Homo sapiens) (UniProt Q92731); assay: qHTS assay to identify small molecule antagonists of the estrogen receptor beta (ER-beta) signaling pathway (AID 1259378; active = well fitted inhibition curve with a large enough effect in the signal ratio in the repeat runs, not every such curve was filed as active; the % refers to the signal ratio; note: potency is the fitted concentration of half-maximal effect)
# Summary of the method: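 Antagonist mode: compounds added to beta-lactamase reporter HEK293T ER-beta-UAS cells stimulated with E2 (1nM final), 16 hr at 37C. LiveBLAzer B/G FRET substrate, 2 hours room temperature, fluorescence read-out.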
# [18] = qHTS assay to identify small molecule phospholipidosis (PLD) inducers (AID 1259344; active = well fitted curve in the direction sought with a large enough effect; an effect the other way counts as inactive or inconclusive)
# Summary of the method: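 Fluorescent phospholipid staining (LipidTOX Red) measured by automated microscopy in fixed HepG2 cells after 24 h treatment; nuclei counterstained with Hoechst 33342; amiodarone as reference inducer.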
SMILES,Potency [1],Potency [2],Potency [3],Potency [4],Potency [5],Potency [6],Potency [7],Potency [8],Potency [9],Potency [10],Potency [11],Potency [12],Potency [13],Potency [14],Potency [15],Potency [16],Potency [17],outcome [18]
CC[N+]1(CC)CCC(OC(=O)C(O)(c2ccccc2)c2ccccc2)C1 (centres undefined),inactive,inactive,inactive,inactive,inactive,inactive,inactive,inactive,inactive,inactive,inactive,inactive,inactive,inactive,inactive,,,
ClC1=C(Cl)[C@]2(Cl)[C@H]3[C@H]([C@@H]4C=C[C@H]3C4)[C@@]1(Cl)C2(Cl)Cl,inactive,inactive,inactive,inactive,inactive,inactive,inactive,inactive,inactive,inactive,61100 nM (active),inactive,inactive,inactive,inactive,,,
[O]=[Cr][O][Cr]=[O],inactive,inactive,inactive,inactive,inactive,inactive,inactive,inactive,inactive,inactive,inactive,inactive,inactive,,,inactive,inactive,
CC(=O)[O][Sn]([c]1ccccc1)([c]1ccccc1)[c]1ccccc1,0.545 µM (active),0.306 µM (active),inactive,inactive,54.5 µM (active),54.5 nM (active),0.109 µM (active),inactive,0.0545 µM (active),770 nM (active),137 nM (active),0.137 µM (active),inactive,inactive,19.3 µM (active),,,
CCN(CC)CCc1c[nH]c2ccccc12,inactive,inactive,inactive,,inactive,inactive,inactive,inactive,50.9 µM (active),inactive,inactive,inactive,inactive,inactive,inactive,inactive,,inactive
CCC[CH2][Sn]([CH2]CCC)([O]C(C)=O)[O]C(C)=O,0.692 µM (active),0.347 µM (active),0.617 µM (active),inactive,inactive,6170 nM (active),27.6 µM (active),inactive,2.19 µM (active),978 nM (active),276 nM (active),,inactive,inactive,inactive,inactive,0.174 µM (active),
C=CCBr,inactive,inactive,inactive,inactive,inactive,inactive,inactive,inactive,inactive,inactive,inactive,inactive,inactive,inactive,inactive,,,
C[C@]12C/C(=C/O)C(=O)C[C@@H]1CC[C@@H]1[C@@H]2CC[C@@]2(C)[C@H]1CC[C@]2(C)O,inactive,inactive,inactive,inactive,inactive,55 µM (active) and 21.1 µM (active),61.7 µM (active),inactive,15.5 µM (active),61.7 µM (active) and inactive,49 µM (active) and 26.6 µM (active),49 µM (active),8.71 µM (active) and 21.1 µM (active),inactive,inactive,,,inactive
ClC(Cl)C(Cl)(Cl)Cl,inactive,inactive,inactive,inactive,inactive,inactive,inactive,inactive,inactive,inactive,inactive,inactive,,inactive,inactive,inactive,inactive,
CCCCC(CC)COC(=O)c1ccccc1C(=O)OCC(CC)CCCC (centres undefined),inactive,inactive,inactive,inactive,inactive,inactive,inactive,inactive,inactive,inactive,,inactive,27.3 µM (active),inactive,inactive,,,inactive
CCCCc1ccccc1,inactive,inactive,inactive,inactive,inactive,inactive,inactive,inactive,inactive,inactive,inactive,inactive,inactive,inactive,inactive,inactive,inactive,
Nc1nc(N)nc(Cl)n1,inactive,inactive,inactive,inactive,inactive,inactive,inactive,inactive,inactive,inactive,inactive,inactive,,inactive,inactive,inactive,inactive,
CC(=O)C(Cl)C(=O)N(C)C (centres undefined),inactive,inactive,inactive,inactive,inactive,inactive,inactive,inactive,inactive,inactive,inactive,inactive,inactive,inactive,inactive,inactive,inactive,
